In PubChem BioAssay AID1159580 (chemical genetic matrix, 2015):
Values joined by “and” are separate entries in the source; they are usually repeats but may differ in a detail not shown here. Equal values may be shown once. In all, about 5,500 compounds went through this assay and about 2,000 (36%) were called active. Inconclusive results (about 18%) are left out. Cut-off read from the data, not from the text of the source: active = normalized growth mostly below about 0.91 (no sharp cut-off); inconclusive = no clear call, values can overlap the other calls; inactive = mostly above about 0.92. The list shows a part of the results.

Assay: chemical genetic growth profiling, strain panel (AID 1159580);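 note: tested at 20 µM; growth read once vehicle control cultures reached saturation at 30 °C; 1 = growth at the plate median or of vehicle wells; lower values mean less growth of the strain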
Settings: S. cerevisiae deletion strains, growth OD

Measured: normalized growth

CNC(C)(C)Cc1ccccc1
inactive: locus YAL013W, strain DEP1, hits give low values 1.01 | locus YAL021C, strain ccr4, hits give low values 0.997 | locus YAL026C, strain drs2, hits give low values 1.01 | locus YAL030W, strain snc1, hits give low values 1.01 | locus YBL061C, strain skt5, hits give low values 1.02 | locus YBR009C, strain hhf1, hits give low values 1.02 | locus YBR021W, strain FUR4, hits give low values 1.01 | locus YBR023C, strain chs3, hits give low values 1.02 | locus YBR171W, strain sec66, hits give low values 1.02 | locus YBR229C, strain ROT2, hits give low values 1.01 | locus YBR231C, strain swc5, hits give low values 1.02 | locus YBR279W, strain paf1, hits give low values 1.01 | locus YCL011C, strain gbp2, hits give low values 1.02 | locus YCL016C, strain dcc1, hits give low values 1.02 | locus YCL029C, strain bik1, hits give low values 1 | locus YCL061C, strain MRC1, hits give low values 1.01 | locus YCL069W, strain vba3, hits give low values 1.01 | locus YCR088W, strain abp1, hits give low values 1.01 | locus YDL005C, strain med2, hits give low values 1.02 | locus YDL035C, strain GPR1, hits give low values 1.02 | locus YDL040C, strain nat1, hits give low values 1.01 | locus YDL074C, strain BRE1, hits give low values 0.988 | locus YDL101C, strain DUN1, hits give low values 1.01 | locus YDL134C, strain PPH21, hits give low values 1.02 | locus YDL185W, strain tfp1, hits give low values 1.01 | locus YDL192W, strain arf1, hits give low values 1 | locus YDR001C, strain nth1, hits give low values 1 | locus YDR069C, strain doa4, hits give low values 1.02 | locus YDR101C, strain arx1, hits give low values 1.02 | locus YDR137W, strain rgp1, hits give low values 0.958 | locus YDR150W, strain NUM1, hits give low values 1 | locus YDR159W, strain sac3, hits give low values 1 | locus YDR162C, strain NBP2, hits give low values 1.02 | locus YDR195W, strain ref2 1.02 | locus YDR297W, strain sur2, hits give low values 1.02 | locus YDR318W, strain mcm21, hits give low values 1.02 | locus YDR334W, strain swr1, hits give low values 0.991 | locus YDR335W, strain msn5, hits give low values 1.01 | locus YDR388W, hits give low values 1.01 | locus YDR392W, strain spt3, hits give low values 1.01 | locus YDR502C, strain sam2, hits give low values 0.993 | locus YEL003W, strain gim4, hits give low values 1.01 | locus YEL037C, strain rad23, hits give low values 1.01 | locus YEL061C, strain CIN8 (second series), hits give low values 1 | locus YEL061C, strain CIN8, hits give low values 1 | locus YER015W, strain faa2, hits give low values 1.02 | locus YER016W, strain bim1, hits give low values 1.01 | locus YER110C, hits give low values 0.999 | locus YER111C, strain swi4, hits give low values 0.988 | locus YER155C, strain BEM2 (second series), hits give low values 0.996 | locus YER155C, strain BEM2, hits give low values 1.01 | locus YER167W, strain BCK2, hits give low values 1.03 | locus YFR010W, strain ubp6, hits give low values 1.02 | locus YGL078C, strain dbp3, hits give low values 0.998 | locus YGL086W, strain mad1, hits give low values 0.997 | locus YGL167C, strain pmr1, hits give low values 1.01 | locus YGL173C, strain kem1, hits give low values 1.02 | locus YGL227W, strain vid30, hits give low values 1.02 | locus YGL240W, strain doc1, hits give low values 1.02 | locus YGL248W, strain PDE1, hits give low values 0.996 | locus YGL253W, strain hxk2, hits give low values 1.03 | locus YGR078C, strain PAC10, hits give low values 0.994 | locus YGR135W, strain pre9, hits give low values 1.03 | locus YGR252W, strain gcn5, hits give low values 1 | locus YHR013C, strain ard1, hits give low values 1.04 | locus YHR027C, strain rpn1, hits give low values 1.02 | locus YHR030C, strain SLT2, hits give low values 1.01 and 1.04 | locus YHR079C, strain IRE1 (second series), hits give low values 1 | locus YHR079C, strain IRE1, hits give low values 1.04 | locus YHR094C, strain hxt1, hits give low values 1 | locus YHR129C, strain ARP1, hits give low values 1.01 | locus YHR142W, strain chs7, hits give low values 1.01 | locus YHR200W, strain rpn10, hits give low values 1.01 | locus YIL066C, strain RNR3, hits give low values 1 | locus YIL073C, strain SPO22, hits give low values 1.06 | locus YIL125W, strain kgd1, hits give low values 0.996 | locus YIR030C, strain dcg1, hits give low values 1.01 | locus YJL092W, strain hpr5, hits give low values 1.01 | locus YJL095W, strain BCK1 (second series), hits give low values 1.01 | locus YJL095W, strain BCK1, hits give low values 0.99 and 1.04 | locus YJL115W, strain asf1, hits give low values 1.01 | locus YJL129C, strain trk1, hits give low values 0.983 | locus YJL134W, strain LCB3, hits give low values 1.01 | locus YJL154C, strain vps35, hits give low values 1 | locus YJL164C, strain tpk1, hits give low values 1.02 | locus YJL166W, strain qcr8, hits give low values 1.02 | locus YJL168C, strain set2, hits give low values 1 | locus YJL187C, strain SWE1 (second series), hits give low values 0.986 | locus YJL187C, strain SWE1, hits give low values 1.02
